# Reference: the supplement of paper PMC8728848
# This is one part of a sample in which the strongest signals are shown more often than they occur.
# What was measured:
# Test in all cases: glycan array binding signal (z-score within array); higher = stronger binding
# Conditions in all cases: glycan notation: IUPAC condensed, linker removed
# [1] = biological target: Fuc(a1-2)Gal(b1-3)GlcNAc(b1-2)Man(a1-3)[Fuc(a1-2)Gal(b1-3)GlcNAc(b1-2)Man(a1-6)]Man(b1-4)GlcNAc(b1-4)GlcNAc
# Method in brief: (§1)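 The binding signal is a Z-score computed within each array. Data were drawn from 3228 arrays in the Consortium for Functional Glycomics database, restricted to those with a known protein sequence. Scores were averaged over arrays of the same protein sequence at different concentrations or buffers, and over linkers, and negative values can be taken as non-binding.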
# [2] = biological target: Fuc(a1-2)Gal(b1-3)GlcNAc(b1-3)GalNAc
# Method in brief: as §1
# [3] = biological target: Fuc(a1-2)Gal(b1-3)GlcNAc(b1-3)[Fuc(a1-2)Gal(b1-3)GlcNAc(b1-6)]GalNAc
# Method in brief: as §1
# [4] = biological target: Fuc(a1-2)Gal(b1-3)GlcNAc(b1-3)[Gal(b1-4)GlcNAc(b1-6)]Gal(b1-4)Glc
# Method in brief: as §1
# [5] = biological target: Fuc(a1-2)Gal(b1-3)[Fuc(a1-4)]GlcNAc(b1-2)Man(a1-3)[Fuc(a1-2)Gal(b1-3)[Fuc(a1-4)]GlcNAc(b1-2)Man(a1-6)]Man(b1-4)GlcNAc(b1-4)[Fuc(a1-6)]GlcNAc(b1-4)[Fuc(a1-6)]GlcNAc
# Method in brief: as §1
# Fuc(a1-2)Gal(b1-4)GlcNAc = biological target: Fuc(a1-2)Gal(b1-4)GlcNAc
# Method in brief: as §1
# [6] = biological target: Fuc(a1-2)Gal(b1-4)GlcNAc(b1-2)Man(a1-3)[Fuc(a1-2)Gal(b1-4)GlcNAc(b1-2)Man(a1-6)]Man(b1-4)GlcNAc(b1-4)GlcNAc
# Method in brief: as §1
# [7] = biological target: Fuc(a1-2)Gal(b1-4)[Fuc(a1-3)]GlcNAc(b1-3)GalNAc
# Method in brief: as §1
# [8] = biological target: Fuc(a1-2)[Gal(a1-3)]Gal(b1-3)GlcNAc
# Method in brief: as §1
# [9] = biological target: Fuc(a1-2)[Gal(a1-3)]Gal(b1-3)GlcNAc(b1-2)Man(a1-3)[Fuc(a1-2)[Gal(a1-3)]Gal(b1-3)GlcNAc(b1-2)Man(a1-6)]Man(b1-4)GlcNAc(b1-4)GlcNAc
# Method in brief: as §1
# [10] = biological target: Fuc(a1-2)[Gal(a1-3)]Gal(b1-4)GlcNAc(b1-6)GalNAc
# Method in brief: as §1
# [11] = biological target: Fuc(a1-2)[GalNAc(a1-3)]Gal(b1-4)GlcNAc(b1-3)Gal(b1-4)GlcNAc(b1-3)Gal(b1-4)GlcNAc
# Method in brief: as §1
# [12] = biological target: Gal(b1-3)GalNAc(b1-3)Gal(a1-4)Gal(b1-4)Glc
# Method in brief: as §1
# [13] = biological target: Gal(b1-3)GlcNAc(b1-2)Man(a1-3)[Gal(b1-3)GlcNAc(b1-2)Man(a1-6)]Man(b1-4)GlcNAc(b1-4)GlcNAc
# Method in brief: as §1
# [14] = biological target: Gal(b1-3)GlcNAc(b1-2)Man(a1-3)[Gal(b1-3)GlcNAc(b1-2)Man(a1-6)]Man(b1-4)GlcNAc(b1-4)[Fuc(a1-6)]GlcNAc
# Method in brief: as §1
# [15] = biological target: Gal(b1-3)GlcNAc(b1-2)[Gal(b1-3)GlcNAc(b1-6)]Man(a1-6)[Gal(b1-3)GlcNAc(b1-2)Man(a1-3)]Man(b1-4)GlcNAc(b1-4)GlcNAc
# Method in brief: as §1
# [16] = biological target: Gal(b1-3)[Fuc(a1-4)]GlcNAc
# Method in brief: as §1
# Gal(b1-4)Gal = biological target: Gal(b1-4)Gal
# Method in brief: as §1
# [17] = biological target: Gal(b1-4)GlcNAc(a1-6)Gal(b1-4)GlcNAc
# Method in brief: as §1
# [18] = biological target: Gal(b1-4)GlcNAc(b1-2)Man(a1-3)[Gal(b1-4)GlcNAc(b1-2)Man(a1-6)]Man(b1-4)GlcNAc(b1-4)GlcNAc
# Method in brief: as §1
# [19] = biological target: Gal(b1-4)GlcNAc(b1-2)Man(a1-3)[GlcNAc(b1-4)][Gal(b1-4)GlcNAc(b1-2)Man(a1-6)]Man(b1-4)GlcNAc(b1-4)GlcNAc
# Method in brief: as §1
# [20] = biological target: Gal(b1-4)GlcNAc(b1-2)Man(a1-6)[GlcNAc(b1-2)Man(a1-3)]Man(b1-4)GlcNAc(b1-4)GlcNAc
# Method in brief: as §1
# [21] = biological target: Gal(b1-4)GlcNAc(b1-2)[Gal(b1-4)GlcNAc(b1-4)]Man(a1-3)[GlcNAc(b1-4)][Gal(b1-4)GlcNAc(b1-2)Man(a1-6)]Man(b1-4)GlcNAc(b1-4)GlcNAc
# Method in brief: as §1
# GalNAc6S(b1-4)GlcNAc = biological target: GalNAc6S(b1-4)GlcNAc
# Method in brief: as §1
# GlcA(b1-6)Gal = biological target: GlcA(b1-6)Gal
# Method in brief: as §1
# [22] = biological target: GlcNAc(a1-4)Gal(b1-4)GalNAc
# Method in brief: as §1
# [23] = biological target: GlcNAc(b1-2)Man(a1-3)[GlcNAc(b1-2)Man(a1-6)]Man(b1-4)GlcNAc(b1-4)GlcNAc
# Method in brief: as §1
# [24] = biological target: GlcNAc(b1-2)[GlcNAc(b1-4)]Man(a1-3)[GlcNAc(b1-2)Man(a1-6)]Man(b1-4)GlcNAc(b1-4)GlcNAc
# Method in brief: as §1
# GlcNAc(b1-3)Fuc = biological target: GlcNAc(b1-3)Fuc
# Method in brief: as §1
# [25] = biological target: Man(a1-2)Man(a1-3)[Man(a1-2)Man(a1-6)]Man(a1-6)[Man(a1-2)Man(a1-2)Man(a1-3)]Man
# Method in brief: as §1
# [26] = biological target: Neu5Ac(a2-3)Gal(b1-3)[Fuc(a1-4)]GlcNAc(b1-3)Gal(b1-3)[Fuc(a1-4)]GlcNAc
# Method in brief: as §1
# [27] = biological target: Neu5Ac(a2-3)Gal(b1-4)GlcNAc(b1-3)Gal(b1-4)[Fuc(a1-3)]GlcNAc
# Method in brief: as §1
# Neu5Ac(a2-3)GalNAc = biological target: Neu5Ac(a2-3)GalNAc
# Method in brief: as §1
# [28] = biological target: Neu5Ac(a2-6)Gal(b1-4)GlcNAc(b1-2)Man(a1-3)[GlcNAc(b1-4)][Neu5Ac(a2-6)Gal(b1-4)GlcNAc(b1-2)Man(a1-6)]Man(b1-4)GlcNAc(b1-4)GlcNAc
# Method in brief: as §1
# [29] = biological target: Neu5Ac(a2-6)Gal(b1-4)GlcNAc(b1-2)Man(a1-6)[Gal(b1-4)GlcNAc(b1-2)Man(a1-3)]Man(b1-4)GlcNAc(b1-4)GlcNAc
# Method in brief: as §1
# [30] = biological target: Neu5Ac(a2-6)Gal(b1-4)GlcNAc(b1-2)Man(a1-6)[GlcNAc(b1-2)Man(a1-3)]Man(b1-4)GlcNAc(b1-4)GlcNAc
# Method in brief: as §1
# [31] = biological target: Neu5Ac(a2-6)Gal(b1-4)GlcNAc(b1-2)Man(a1-6)[Man(a1-3)]Man(b1-4)GlcNAc(b1-4)GlcNAc
# Method in brief: as §1
# [32] = biological target: Neu5Ac(a2-6)Gal(b1-4)GlcNAc(b1-6)GalNAc
# Method in brief: as §1
# [33] = biological target: Neu5Ac(a2-8)Neu5Ac(a2-8)Neu5Ac
# Method in brief: as §1
# [34] = biological target: Neu5Ac9Ac(a2-6)Gal(b1-4)GlcNAc
# Method in brief: as §1
binder,measurement,setting,value
CAA (Caragana arborescens) (protein) VAVEFDTFDNPDWDPRTKHIGIDVNSIRSNKTTQWGFWNRQVADVDISYEASSKTLNVSLYYPGESYIVTDVVDLKDILPEWVRIGF,glycan array binding signal (z-score),[1],4.07
same,glycan array binding signal (z-score),[2],-0.244
same,glycan array binding signal (z-score),[3],-0.242
same,glycan array binding signal (z-score),[4],-0.249
same,glycan array binding signal (z-score),[5],1.03
same,glycan array binding signal (z-score),Fuc(a1-2)Gal(b1-4)GlcNAc,-0.242
same,glycan array binding signal (z-score),[6],2.51
same,glycan array binding signal (z-score),[7],-0.238
same,glycan array binding signal (z-score),[8],-0.238
same,glycan array binding signal (z-score),[9],3.82
same,glycan array binding signal (z-score),[10],-0.248
same,glycan array binding signal (z-score),[11],-0.233
same,glycan array binding signal (z-score),[12],-0.24
same,glycan array binding signal (z-score),[13],6.61
same,glycan array binding signal (z-score),[14],5.29
same,glycan array binding signal (z-score),[15],5.63
same,glycan array binding signal (z-score),[16],-0.24
same,glycan array binding signal (z-score),Gal(b1-4)Gal,-0.24
same,glycan array binding signal (z-score),[17],-0.241
same,glycan array binding signal (z-score),[18],4.25
same,glycan array binding signal (z-score),[19],-0.106
same,glycan array binding signal (z-score),[20],5.87
same,glycan array binding signal (z-score),[21],-0.239
same,glycan array binding signal (z-score),GalNAc6S(b1-4)GlcNAc,-0.252
same,glycan array binding signal (z-score),GlcA(b1-6)Gal,-0.239
same,glycan array binding signal (z-score),[22],-0.239
same,glycan array binding signal (z-score),[23],5.92
same,glycan array binding signal (z-score),[24],7.33
same,glycan array binding signal (z-score),GlcNAc(b1-3)Fuc,-0.246
same,glycan array binding signal (z-score),[25],-0.246
same,glycan array binding signal (z-score),[26],-0.24
same,glycan array binding signal (z-score),[27],-0.242
same,glycan array binding signal (z-score),Neu5Ac(a2-3)GalNAc,-0.243
same,glycan array binding signal (z-score),[28],-0.251
same,glycan array binding signal (z-score),[29],3.9
same,glycan array binding signal (z-score),[30],5.95
same,glycan array binding signal (z-score),[31],0.262
same,glycan array binding signal (z-score),[32],-0.236
same,glycan array binding signal (z-score),[33],-0.249
same,glycan array binding signal (z-score),[34],-0.245
